Assay results taken from PubChem BioAssay AID2314 (National Center for Advancing Translational Sciences (NCATS), 2010).
Values joined by “and” are separate entries in the source; they are usually repeats but may differ in a detail not shown here. Identical values can stand only once. Out of some 300,000 compounds screened, about 37,000 (12%) were called active. No stated cut-off is given here; in the data, active means max response mostly above about 13% (no sharp cut-off); inactive means mostly below about 14%. What follows is part of a selection rich in actives, with near analogues and random picks from the rest.

experiment: Cycloheximide Counterscreen for Small Molecule Inhibitors of Shiga Toxin; details: cell reporter, cycloheximide protein synthesis inhibition counterscreen; active compounds read high; further: read at 38.3 µM for the half of the compounds with a filed dose; 0% is about no effect

Row | SMILES | max response
1 | O=C(N/N=C/c1cccc2cccnc12)[C@H]1C[C@@H]1c1ccccc1 | 8.61% (inactive)
2 | CCc1c(C)sc(NC(=O)/C=C/c2ccc3c(c2)OCO3)c1C(=O)OC | 16.3% (inactive)
3 | Cc1cccc(NC(=O)COC(=O)CCc2ccccc2)c1C | -2.64% (inactive)
4 | CC(=O)Oc1cccc(N2C(=O)CC(Nc3ccc(N4CCOCC4)cc3)C2=O)c1 (configuration not stated) | 49% (active)
5 | CCOc1c(CNCc2ccc(C(=O)O)cc2)cccc1OC | -3.44% (inactive)
6 | c1cncc(-c2nnc3n2C2(CCCCC2)Cc2ccccc2-3)c1 | -1.12% (inactive)
7 | COc1ccccc1NC(=S)N1CCN(C(c2ccccc2)c2ccccc2)CC1 | -1.77% (inactive)
8 | CC1CCc2c(sc(NC(=O)c3ccc(Cn4cc(Br)cn4)o3)c2C(N)=O)C1 (configuration not stated) | 0.185% (inactive)
9 | CN(C)c1ccc(C(CC(=O)O)C(=O)O)cc1 (configuration not stated) | 38.6% (active)
10 | CCn1c(CSc2nc(C)cc(C)n2)nnc1SCC(N)=O | -2.49% (inactive)
11 | Cc1ccc(NC(=S)NC(=O)/C=C/c2ccc(Cl)cc2)cc1 | 8.42% (inactive)
12 | CCN(CC)C(=O)CC(c1ccc2c(c1)OCO2)c1c(OC)cc(OC)c2c(-c3ccccc3)cc(=O)oc12 (configuration not stated) | 7.27% (inactive) and 12.1% (inactive)
13 | Cc1ccc2nc(N3C(=O)C(O)=C(C(=O)c4ccco4)C3c3cccc(O)c3)sc2c1 (configuration not stated) | 23.5% (active)
14 | O=C(Nc1ccccc1N1CCN(C(=O)c2ccccc2)CC1)c1ccc2c(c1)OCO2 | -1.45% (inactive)
15 | Cn1nccc1NS(=O)(=O)c1ccc(F)cc1 | 162% (active)
16 | CCOC(=O)c1c(NC(=O)C(C)Sc2c[nH]c3ccccc23)sc2c1CCC2 (configuration not stated) | -0.942% (inactive)
17 | N#C/C(=C\c1ccc(-c2cccc([N+](=O)[O-])c2)o1)C(=O)NCCN1CCOCC1 | 2.05% (inactive)
18 | COc1ccc(CNC(=O)CN(C(=O)c2csnn2)c2cnc3ccccc3c2)cc1 | -1.99% (inactive)
19 | O=C(Cc1cccs1)Nc1cccc(-c2nc3ccccc3[nH]2)c1 | 11.5% (inactive)

Row | SMILES | max response
20 | Cc1n[nH]c(=O)nc1N/N=C/c1cccs1 | 25.7% (active)
21 | CCOC(=O)N1CCN(S(=O)(=O)c2ccc(OC)cc2)CC1 | -1.81% (inactive)
22 | COc1ccc(-c2n[nH]c(C)c2-c2ccccc2OC)c(O)c1 | -4.33% (inactive)
23 | Cc1ccc(-c2nnc(-c3ccc(NC(=O)c4cccs4)cc3)o2)cc1 | -3.98% (inactive)
24 | Cc1ccc(C2NC(C(=O)O)CS2)cc1 (configuration not stated) | 1.34% (inactive)
25 | Cc1ccc(OCCCC(=O)NC(C)c2ccccc2)c(C)c1 (configuration not stated) | 6.31% (inactive)
26 | O=C(NNC(=S)NC1CCCCC1)c1ccccc1Cl | 5.48% (inactive)
27 | CCOc1cccc(/C(O)=C2/C(=O)C(=O)N(CCOC)C2c2ccncc2)c1 (configuration not stated) | 3.2% (inactive)
28 | O=C(Nc1nnc(C2COc3ccccc3O2)o1)c1ccc(F)cc1 (configuration not stated) | 1.61% (inactive)
29 | CN(CCN1CCOCC1)Cc1nc(-c2ccc3c(c2)OCO3)no1 | 8.52% (inactive)
30 | Cc1nc2ccc(NC(=O)C(F)(F)F)cc2o1 | 1.37% (inactive)
31 | O=c1c2c(nc3nc[nH]n13)CCC2 | -2.72% (inactive)
32 | Cc1ccc(C(=O)Nc2cccc3ncccc23)cc1[N+](=O)[O-] | 9.95% (inactive)
33 | COc1ccccc1CCNS(=O)(=O)c1cc2c3c(c1)C(C)C(=O)N3CCC2 (configuration not stated) | 4.12% (inactive)
34 | Brc1ccc(-c2nnc(-c3ccccc3)o2)o1 | 30.6% (active)
35 | Cc1ccc(C)n1-c1ccncc1 | -5.57% (inactive)
36 | O=C(NN1C(=O)C2C3C=CC(C4CC34)C2C1=O)c1ccc(Cl)cc1 (configuration not stated) | 3.35% (inactive)
37 | CCc1ccc(N(C(=O)c2csnn2)C(C(=O)NC2CCCCC2)c2cccnc2)cc1 (configuration not stated) | 6.38% (inactive)
38 | Cc1nnsc1C(=O)NCc1c(F)cccc1Cl | 8.44% (inactive)

Row | SMILES | max response
39 | CC1CN(C(=S)Nc2cccc(F)c2)CC(C)O1 (configuration not stated) | -2.61% (inactive)
40 | CC(=O)NC(CC(=O)O)c1ccc(F)cc1 (configuration not stated) | -1.3% (inactive)
41 | CCOC(=O)c1ccc(NC(=O)c2nc[nH]c2C(=O)N[C@@H](CCCCNC(=O)OC(C)(C)C)C(=O)OC(C)(C)C)cc1 | -6.86% (inactive)
42 | O=C(O)c1ccccc1-c1ccccc1C(=O)Nc1ccccc1Br | -9.84% (inactive)
43 | Cc1ccc(C(=O)NC(=S)Nc2ccc3[nH]c(=O)[nH]c3c2)cc1C | 2.1% (inactive)
44 | Cc1ccc(C(=O)Nc2nnc(-c3cccs3)s2)cc1C | 13.9% (inactive)
45 | CSc1ccc(CN2C(=O)NC3(CCCCCC3)C2=O)cc1 | -3.95% (inactive)
46 | CCOC(=O)N/N=C/c1cccnc1 | 11.3% (inactive)
47 | COc1cc(NC(=O)NCC2CCN(Cc3ccc(C)cc3)CC2)cc(OC)c1OC | -2.97% (inactive)
48 | COc1cccc(OCC(=O)NNC(=O)c2cnccn2)c1 | -1.98% (inactive)
49 | CCNCc1cc2cc(C)ccc2[nH]c1=O | 4.83% (inactive)
50 | Cc1cc(Cl)c(S(=O)(=O)Nc2ccc3c(c2)OCCO3)cc1OCC(N)=O | 40.8% (active)
51 | COc1ccc(CCNC(=O)c2ccccc2OCc2ccccc2)cc1 | -1.84% (inactive)
52 | COc1ccccc1-c1nc(SC)n[nH]1 | 23.3% (active)
53 | O=C(CN1CCOCC1)Nc1ccc(NC(=O)CN2CCOCC2)c(Cl)c1 | -4.13% (inactive)
54 | O=C(O)CCS(=O)(=O)c1ccc(-c2ccccc2)cc1 | -1.33% (inactive)
55 | Cc1cnc(NC(=O)c2ccc(Cl)nc2)s1 | 43.4% (active)
56 | COc1cccc(OCc2cc(C(=O)N3CCN(C(=O)c4ccco4)CC3)no2)c1 | 44.9% (active)
57 | CN(C)/N=C/c1cn(-c2ccccc2)nc1-c1cccnc1 | 6.55% (inactive)
